Source: PubChem
This excerpt belongs to a sample that is enriched for hits.
GIRK2 activator: Activates human GIRK2-containing potassium channels | P48051 | HEK293 GIRK2/NPY4 cells, thallium flux fluorescence | activation (% efficacy), % for hits at 37.5 µM | 34,000 tested, under 10 active;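 active means primary screen hit, no activity in plain HEK293 cells, and in GIRK2-only cells above 5% efficacy rising with concentration; inactive means the rest, including fluorescent compounds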;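 further: efficacy is normalized control-subtracted fluorescence 15 s after thallium addition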
GluA2 TARP mod: GluA2-stargazin AMPA receptor complex modulation. calls only at 30 µM. AID 1259245. 40,000 compounds, 3.5% hits. O88602+P19491. HEK293 GluA2+stargazin, membrane potential dye (FDSS), glutamate EC50; hits were called plate by plate, in both directions;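 active means any of four per-well response measures lying three or more SD from its plate-wide compound average, in either direction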
Numbers without * were called inactive; i = inactive; . = no result given; + = active, no number.

SMILES | GIRK2 activator | GluA2 TARP mod
O=C(Nc1nc2ccc([N+](=O)[O-])cc2s1)c1ccc(=O)n(Cc2ccccc2)c1 | i | +
CCCCN1CC(c2nc3ccccc3n2CCOc2ccccc2OC)CC1=O (stereo unspecified) | . | +
COc1cccc(C(CNC(=O)c2ccccc2Br)N2CCOCC2)c1 (stereo unspecified) | i | i
CCS(=O)(=O)c1ccccc1C(=O)Nc1nc2c(s1)CC(C)CC2 (stereo unspecified) | i | i
O=C(Nc1ccc(S(=O)(=O)N2CCN(c3cnccn3)CC2)cc1)c1ccc(-c2ccccc2)cc1 | i | i
O=C(CCCS(=O)(=O)c1ccccc1)Nc1nc(-c2cc([N+](=O)[O-])cs2)cs1 | i | +
COc1cccc(OCCn2c(CN3CCCCC3)nc3ccccc32)c1 | . | i
COc1ccc(CCNC(=O)CC2CCCCN2S(=O)(=O)c2ccc(Cl)cc2)cc1 (stereo unspecified) | . | +
COc1ccc(S(=O)(=O)N2CCN(c3ccc(-c4ccncc4)nn3)CC2)cc1C | i | +
COc1ccc(Cl)cc1C(=O)Nc1sc(SCC(N)=O)nc1-c1ccccc1 | i | i
O=C(NCC(F)(F)F)c1ccc(N2CCC(Cc3ccccc3)CC2)nn1 | i | +
CCOC(=O)CN1CCN(c2nc3c(c(=O)[nH]c(=O)n3C)n2CCc2ccccc2)CC1 | . | +
CCOC(=O)c1ccc2c(c1)sc(=NC(=O)c1ccn(CC)n1)n2CCSC | i | .
Cc1ccc(-c2nsc(C(=O)N3CCSCC3)c2N)cc1 | i | .
CS(=O)(=O)c1ccc(CC(=O)Nc2nc(-c3ccc(Oc4ccccc4)cc3)cs2)cc1 | . | i
Cc1cc(NC(=O)c2ccc(Br)o2)ccc1N1CCCCC1=O | i | i
COc1ccc(-c2nnc(NC(=O)Cc3ccc(C)cc3)o2)c(OC)c1 | i | i
Cc1cc(=O)[nH]c(-n2nc(C)c(CCC(=O)N3CCN(c4ccccc4)CC3)c2C)n1 | i | i
CCOC(=O)CCC(=O)Nc1ccc(C)c(N2CCCCC2=O)c1 | i | i
CCOCCn1c(N2CCN(CC)CC2)nc2c1c(=O)[nH]c(=O)n2C | . | i
O=C(/C=C/c1ccc2c(c1)OCO2)NCC1CCN(C(=O)c2cc3ccccc3o2)CC1 | i | +
CC(C(=O)Nc1ccc(F)c(F)c1F)N1C(=O)c2ccccc2S1(=O)=O (stereo unspecified) | . | i
COc1ccc(C2NC(=O)NC(C)=C2C(=O)OCc2ccccc2)c(OC)c1 (stereo unspecified) | . | +
Cc1ccccc1CN1C(=O)C2(c3ccccc31)N(c1ccc(F)cc1)C(=O)CS2(=O)=O (stereo unspecified) | . | i
CS(=O)(=O)c1ccc(SCC(=O)N2CCN(c3ccccc3)CC2)c([N+](=O)[O-])c1 | . | i
SMILES | GIRK2 activator | GluA2 TARP mod
CC1CCCCN1c1nc2c(S(=O)(=O)c3ccccc3)nnn2c2ccc(Cl)cc12 (stereo unspecified) | i | +
Cc1sc(NC(=O)C2CCCN2S(C)(=O)=O)c(C#N)c1C (stereo unspecified) | i | .
COc1cccc(NC(=O)NCC2(c3cccs3)CC2)c1 | i | +
Cc1ccnc(Nc2ccc(NCCNS(=O)(=O)c3ccc(F)cc3)nn2)c1 | i | +
O=C(Cn1nc2c(c1NC(=O)Cc1cccs1)CSC2)NCC1CCCO1 (stereo unspecified) | i | i
COc1cc2nc(SCC(=O)NC3CCCCC3)n3nc(C)nc3c2cc1OC | i | .
O=C(Nc1ccc(Cl)c([N+](=O)[O-])c1)c1ccc(N2C(=O)c3ccccc3C2=O)cc1 | i | i
CCOC(=O)c1ccc(NC(=O)Cn2nc3ccc(C(=O)Nc4cccc(C)c4)cn3c2=O)cc1 | i | i
Cc1cc(C)c2nc(NC(=O)c3cc(C)no3)sc2c1 | i | i
COc1cc2cc(CNc3ccccc3)c(=O)n(CC(=O)Nc3ccc(C)c(Cl)c3)c2cc1OC | . | i
COc1ccc(S(=O)(=O)N2CCN(CCNC(=O)C(C)(C)C)CC2)cc1 | i | i
CCCN1C(=O)NC2(CCN(C(=O)C3CCCCC3)CC2)C1=O | i | i
COc1ccc(C)cc1S(=O)(=O)N1CC(C)CC(C)C1 (stereo unspecified) | . | i
COc1cc(S(=O)(=O)Nc2cc(Cl)ccc2O)c(OC)cc1C | i | i
O=C1CC(c2nc3ccccc3n2CC2CCCCC2)CN1CCc1ccccc1 (stereo unspecified) | . | +
CC(C)C(=O)Nc1ccc(SCC(=O)NCc2ccc3c(c2)OCO3)nn1 | i | i
COCCn1c(C(=O)Nc2ccc(F)c(Cl)c2)cc2c(=O)n(C)c(=O)n(C)c21 | i | +
O=C(NCC(O)c1ccsc1)C1CC1 (stereo unspecified) | i | i
N#Cc1ccc(C(=O)N(Cc2ccncc2)c2nc3c(F)cccc3s2)cc1 | i | +
Cc1cc(-c2nnc(NC(=O)c3ccc(S(C)(=O)=O)cc3)o2)nn1C | i | i
Cc1cc(C)c(-c2ccc(SCC(=O)NCc3ccc4c(c3)OCO4)nn2)cc1C | i | +
Cc1cccc(Cn2c(=O)c3nscc3n(CC(=O)Nc3ccccc3C)c2=O)c1 | i | i
O=C(Cc1cc(-c2ccc(F)cc2F)on1)N1CCCC1 | i | .
Cn1c(=O)[nH]c(=O)c2c1nc(N1CCN(CC(N)=O)CC1)n2Cc1cccc(Cl)c1 | . | i
COc1cccc2cc(C(=O)CS(=O)(=O)c3ccccc3)c(=O)oc12 | . | +
SMILES | GIRK2 activator | GluA2 TARP mod
Cc1ccc(Cn2c(CO)cnc2SCC(N)=O)cc1 | i | i
COc1ccccc1NC(=O)CSc1ccc(-c2cc(OC)c(OC)c(OC)c2)nn1 | i | i
CCCn1c(-n2nc(C)c(C)c2C)nc2c1c(=O)n(Cc1ccc(OC)cc1)c(=O)n2C | . | i
COC(=O)C(=O)CC(=O)c1ccc(OC)cc1OC | i | i
O=C(Nc1cccc(S(=O)(=O)C(F)F)c1)c1ccc(Cl)c(S(=O)(=O)N2CCCCC2)c1 | . | i
COCCCn1c(N)c(S(=O)(=O)c2cc(C)ccc2C)c2nc3ccccc3nc21 | i | i
CS(=O)(=O)c1cccc(S(=O)(=O)Nc2ccc([N+](=O)[O-])cc2)c1 | i | .
CCc1ccc(S(=O)(=O)NCC2COC3(CCCCC3)O2)s1 (stereo unspecified) | i | i
Cc1cc(C)c(C)c(OCC(O)CN2CC(C)CC(C)C2)c1 (stereo unspecified) | i | +
Clc1cccc(-c2noc(-c3cn[nH]c3-c3ccccc3)n2)c1 | i | i
CC(C)(C)c1ccc(S(=O)(=O)Nc2ccc3c(c2)N(C(=O)C2CC2)CC3)cc1 | i | +
COc1ccc(NC(=O)NCC(O)Cc2ccccc2)cc1OC (stereo unspecified) | i | i
COc1ccc(C(=O)Nc2cc(C3CC3)nn2-c2nc(C(C)C)cc(=O)[nH]2)cc1OC | i | +
CSc1nn(CC(=O)Nc2ccc(Cl)cc2)c(N)c1S(=O)(=O)c1ccccc1 | . | +
O=S(=O)(Nc1ccc(Br)cc1)N1CCCCCC1 | . | +
CCc1nc2sc3c(c2c2nncn12)CCC3 | i | +
Cn1c(=O)c(C(=O)NCCc2ccc(S(N)(=O)=O)cc2)cc2cccnc21 | i | i
CCOc1ccccc1NC(=O)CSc1nnnn1-c1ccccc1C(F)(F)F | i | i
O=C(Cc1cc(-c2cc3ccccc3o2)on1)NCCN1CCOCC1 | i | i
